Test results from PubChem BioAssay AID687001 (Broad Institute, 2013).
Potency and affinity values are given separately.

These molecules were tested against Protein S100-A4 (Homo sapiens) (UniProt P26447) (assay: human S100A4 peptide interaction inhibition curves – biochemical, fluorescence polarization, cherry-picked hits, dose response (AID 687001;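 note: 0% = DMSO neutral control wells and -100% = TFP positive control wells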)). Conditions: FP, S100A4/TAMRA-myosin IIA peptide binding; series mostly up to 11 µM; activity change, negative = inhibition: at the top concentration;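 active = signal-lowering compounds whose fitted half-maximal concentration is at or below twice the top tested dose in every run; inconclusive = runs disagree, flat 30 to 70% inhibition, or poor curve fit; inactive = the rest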.
Chain of Protein S100-A4 (Homo sapiens) (P26447 whole entry, looked up): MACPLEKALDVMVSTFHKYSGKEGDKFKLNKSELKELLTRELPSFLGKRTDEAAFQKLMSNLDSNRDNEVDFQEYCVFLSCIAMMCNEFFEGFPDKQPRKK

Activity change, negative = inhibition, inactive:
CC(C)[C@H](NC(=O)c1ccccc1F)C(=O)NCc1ccc(S(N)(=O)=O)cc1 -2.08%
O=C(Nc1ccc(F)cc1)N1CCCCN2[C@H](CO)[C@H](c3ccc(C#Cc4ccccn4)cc3)[C@H]2C1 25.4%
CCCN(CC(=O)Nc1ccccc1C)C(=O)C1CC(=O)N(c2cccc(C)c2C)C1 (stereo unspecified) -1.18%
CC1CCN(C(=O)c2[nH]cnc2C(=O)N[C@@H](C)C(=O)OCc2ccccc2)CC1 -3.45%
C[C@@H]1CN([C@H](C)CO)C(=O)c2cc(N(C)C)ccc2O[C@@H](C)CCCCO[C@@H]1CN(C)C(=O)NC1CCCCC1 18.6%
CCOc1ccccc1CNC(=O)c1cc2occc2n1C 0.09%
Cc1cnc(C(=O)OCC(=O)c2ccccc2)cn1 9.27%
CC(=O)Nc1ccc(NC(=O)C(C)OC(=O)CCCN=C2NS(=O)(=O)c3ccccc32)cc1 (stereo unspecified) 58%
CC(=O)N1[C@H](C(=O)NCCCN(C)C)[C@@H](CO)[C@@H]2Cn3c(ccc(-c4cccc(F)c4)c3=O)[C@@H]21 -0.912%
Cc1ccc(-c2csc(NC3OC(=O)c4ccccc43)n2)cc1 (stereo unspecified) -3.06%
CCn1cc(CNC(=O)C2CCC(=O)N(CCc3cccc(F)c3)C2)cn1 (stereo unspecified) -4.76%
Oc1cccc(-c2sc3ccccc3c2-c2ccc(OCCN3CCCCC3)cc2)c1 0.214%
Cc1cccc2sc(NC(=O)C3CCN(C(=O)c4ccco4)CC3)nc12 -2.59%
C[C@@H]1CN([C@H](C)CO)C(=O)c2cc(NS(=O)(=O)c3ccc(F)cc3)ccc2O[C@@H](C)CCCCO[C@@H]1CN(C)C(=O)NC1CCCCC1 14%
COc1cc(S(=O)(=O)Nc2ccc(C)cc2)ccc1N=Cc1c(C)c(C#N)c(=O)n(C)c1O 28.3%
CC(=O)Cc1cc2cc([N+](=O)[O-])ccc2oc1=O -1.55%
COc1ccc(N2CC(C(=O)Nc3ccccc3N3CCCC3)CC2=O)c(OC)c1 (stereo unspecified) 3.1%
COc1ccc(CN2CC3(CN(C(=O)c4ccccc4)C3)c3c([nH]c4cc(OC)ccc34)[C@H]2CO)cc1 16.1%
CC1CCN(c2nc3c(c(=O)[nH]c(=O)n3C)n2CC(C)CSc2nnnn2-c2ccccc2)CC1 (stereo unspecified) 3.53%
Cc1ccc(NC(=O)COC(=O)c2ccccc2F)cc1S(=O)(=O)N1CCCCC1 5.19%
COC(=O)[C@@H]1[C@@H](CO)[C@@H]2Cn3c(cccc3=O)[C@@H]2N1CC1CCOCC1 0.65%
O=C(O)COCC(=O)Nc1ccc(-n2nc(C(F)(F)F)cc2-c2cccs2)cc1 4.81%
CCc1ccc(C(=O)COC(=O)c2ccco2)cc1 -1.4%
COc1ccc(C(=O)O)cc1S(=O)(=O)Nc1ccccc1-c1ccccc1 6.38%
COC(=O)c1ccc2c(=O)n(CCCCCC(=O)NC3CCCCC3)c(=O)[nH]c2c1 2.1%
CCC(=O)N1C[C@@H]2[C@H](c3ccccc31)[C@@H](CO)N2C(=O)CC 0.177%
